High-throughput results (PubChem)
Hits are enriched below; roughly 19% of the tested compounds scored in any of these assays.
TDP1 cell noCPT: qHTS for Inhibitors of human tyrosyl-DNA phosphodiesterase 1 (TDP1): qHTS in cells in absence of CPT | DT40 Tdp1-/- hTDP1 cells, no CPT, ATP luminescence, 48 h | Potency, µM (doses to about 46.2 µM), without a hit: at the highest dose activity change, negative = growth inhibition, hits mostly inhibitors | AID 686978, 2013 | 420,000 tested, 15% active; further: nearly all actives have a fitted effect of over 55% in size
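Stably hTDP1-transfected Tdp1-null chicken DT40 cells were treated with library compounds minus camptothecin and grown for at least 48 hr at 37 °C, after which cellular ATP was quantified by luminescence.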
KB-3-1 cytotox: KB-3-1 parental cell cytotoxicity | KB-3-1 viability, CellTiter-Glo ATP luminescence, 72 h | Potency, µM (top dose mostly 46.1 µM), most hits filed as cytotoxic | 400,000 tested, 1.4% active; further: nearly all actives have a fitted effect of over 60% in size
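KB-3-1 parental drug-naive adenocarcinoma cells in DMEM/10% FBS, incubated 72 h at 37 C with pin-transferred compounds across a concentration series. Viability by CellTiter-Glo luminescence; concentration-response curves fitted after normalization.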
HT1080 IDH1KD tx: kills HT-1080 cells with IDH1 knockdown. HT-1080 IDH1 knockdown viability, ATP luminescence, 48 h. Potency, µM (series often up to 46.1 µM), without a hit: at the top dose activity, negative = toxicity, usual class: cytotoxic. 360,000 tested, 2% active. AID 686971;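 further: 0% = DMSO wells and -100% = cell-free medium wells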
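Using the IDH1-knockdown HT-1080 line run in the same batch and compound series as the NT line, viability after 48 h at 37 °C was determined by CellTiter-Glo luminescence and expressed as % activity.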
HT1080NT lethal: kills 2HG-producing HT-1080-NT fibrosarcoma cells; HT-1080-NT fibrosarcoma viability, CellTiter-Glo ATP luminescence, 48 h; Potency, µM (titrated, usually from 46.1 µM), for the others: top-dose activity, negative = less viability, most hits filed as cytotoxic; 360,000 tested, 1.6% active; AID 686970;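 further: NT is the 2HG producing partner of a matched IDH1 knockdown line; 0% = DMSO-treated cells and -100% = media-only wells without cells; nearly all actives have a fitted effect of over 55% in size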
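Luminescent CellTiter-Glo readout after 48 hours of compound exposure at 37 degrees C defined viability of HT-1080-NT cells. Activity was normalized to DMSO wells and cell-free media wells; concentration-response curves were fitted and assigned curve classes.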
TDP1 cell CPT: growth inhibition of DT40 Tdp1-/-;hTDP1 cells with camptothecin (screen for TDP1 inhibitors); chicken DT40 Tdp1-/-;hTDP1 cells + 20 nM CPT, ATP luminescence, 48 h; Potency, µM (highest dose often 46.2 µM), for inactives: at the top dose activity change, negative = growth inhibition, most hits filed as inhibitors; 420,000 tested, 12% active; further: nearly all actives have a fitted effect of over 55% in size
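Chicken DT40 Tdp1-/- cells stably complemented with human TDP1 were seeded at 400 cells/well in medium containing 20 nM camptothecin, exposed to pin-transferred compounds, and grown at 37 °C for at least 48 hr. Viability was read as ATP luminescence.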
KB-V1 cytotox: kills drug-selected multidrug resistant KB-V1 cells; KB-V1 MDR cells viability, CellTiter-Glo, 72 h; Potency, µM (titrated, usually from 46.1 µM), usual class: cytotoxic; 400,000 tested, 3.4% active; further: nearly all actives have a fitted effect of over 60% in size
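KB-V1, DMEM (no phenol red) + 10% FBS; cpd pin-transferred, titration series; 72 h, 37 degrees C; CellTiter-Glo, luminescence. Data normalized, curve-fit.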
Numbers without * were called inactive; [ ] = dose if it differs, or a comment. The call rests on the fitted dose curve; in most records, active means well fitted curve in the direction sought with a large enough effect; inconclusive means small, poorly fitted or top-dose-only effect, or another doubt; inactive means no such curve, though single readings can be large; an effect the other way counts as inactive or inconclusive. Unless noted, on the % scale 0 is the no-effect control and ±100 the full control effect; potency means the concentration at half of the fitted maximal effect.

CC1CCN(S(=O)(=O)c2ccc(NC(=O)CCN3C(=O)C4CC=CCC4C3=O)cc2)CC1 (centres undefined) was read as TDP1 cell noCPT -17%, KB-3-1 cytotox inactive, HT1080 IDH1KD tx 2%, HT1080NT lethal 4%, TDP1 cell CPT -14% and KB-V1 cytotox inactive.
`CC1CCc2onc(C(=O)N3CCN(c4ccc(Cl)cc4)CC3)c2C1` (centres undefined) gave TDP1 cell noCPT -64% and TDP1 cell CPT inconclusive.
For C(=N\Nc1nc2ccccc2[nH]1)/c1ccccn1 the results were TDP1 cell noCPT 21µM*, KB-3-1 cytotox inactive, HT1080 IDH1KD tx 18µM*, HT1080NT lethal inconclusive, TDP1 cell CPT inconclusive and KB-V1 cytotox inactive.
`O=C(CSc1nnc(Cc2cccs2)n1C1CCCCC1)N1CCCc2ccccc21` gave TDP1 cell noCPT inconclusive, KB-3-1 cytotox inconclusive, HT1080 IDH1KD tx inconclusive, HT1080NT lethal -15%, TDP1 cell CPT inconclusive and KB-V1 cytotox 21µM*.
CS(=O)(=O)Nc1ccc(C2=NN(C(=O)c3ccco3)C(c3ccccc3)C2)cc1 (centres undefined) was read as TDP1 cell noCPT inconclusive, KB-3-1 cytotox inactive, HT1080 IDH1KD tx -13%, HT1080NT lethal -1%, TDP1 cell CPT inconclusive and KB-V1 cytotox 16µM*.
Screening COc1ccc(N(CC(=O)NCCc2ccc(C)cc2)S(=O)(=O)c2c(C)nn(C)c2C)cc1 returned TDP1 cell noCPT inconclusive, KB-3-1 cytotox inactive, TDP1 cell CPT inconclusive and KB-V1 cytotox inactive.
For COc1ccc(/C=C(\C#N)c2nc3ccc(C)cc3[nH]2)cc1Oc1ccc(C(F)(F)F)cc1[N+](=O)[O-] the results were TDP1 cell noCPT 16µM*, KB-3-1 cytotox inactive, HT1080 IDH1KD tx 3%, HT1080NT lethal 6%, TDP1 cell CPT inconclusive and KB-V1 cytotox inconclusive.
`COCCCNC(=O)CSc1nc(-c2ccc(OC)cc2)[nH]c1-c1ccc(OC)cc1` gave TDP1 cell noCPT -28%, KB-3-1 cytotox inactive, TDP1 cell CPT -22% and KB-V1 cytotox inactive.
CCCCc1ccc(NC(=O)COC(=O)c2ccccc2OCC(=O)Nc2ccc(Br)cc2)cc1 was read as TDP1 cell noCPT inconclusive, KB-3-1 cytotox inconclusive, TDP1 cell CPT 11µM* and KB-V1 cytotox inactive.
Screening CCC(C)c1ccccc1NC(=O)Cc1coc2cc3c(cc12)CCC3 (centres undefined) returned TDP1 cell noCPT 18µM*, KB-3-1 cytotox inactive, HT1080 IDH1KD tx -4%, HT1080NT lethal 1%, TDP1 cell CPT inconclusive and KB-V1 cytotox inactive.
Screening Cc1ccc(Cl)cc1N1CCN(C(=O)CCSCc2ccccc2F)CC1 returned TDP1 cell noCPT 23µM* and TDP1 cell CPT inconclusive.
`CCOCCOC(=O)c1cccc2c1-c1ccccc1C2=O` gave TDP1 cell noCPT 5%, KB-3-1 cytotox inactive, HT1080 IDH1KD tx 7%, HT1080NT lethal 2%, TDP1 cell CPT -19% and KB-V1 cytotox inactive.
Screening CN(CC(=O)N1CCN(c2cccc(Cl)c2)CC1)S(=O)(=O)c1cccs1 returned TDP1 cell noCPT 16µM*, KB-3-1 cytotox inactive, HT1080 IDH1KD tx 3%[9.24 µM], HT1080NT lethal -26%, TDP1 cell CPT inconclusive and KB-V1 cytotox inactive.
`COc1cccc(-c2nnc(NC(=O)c3ccco3)s2)c1` gave TDP1 cell noCPT inconclusive, KB-3-1 cytotox inactive, HT1080 IDH1KD tx 13%, HT1080NT lethal 16%, TDP1 cell CPT -7% and KB-V1 cytotox inactive.
O=C(N/N=C/C=C/c1ccccc1[N+](=O)[O-])c1cc(-c2cccnc2)nc2ccccc12 was read as TDP1 cell noCPT 21µM*, KB-3-1 cytotox inactive, HT1080 IDH1KD tx 11%, HT1080NT lethal 7%, TDP1 cell CPT inconclusive and KB-V1 cytotox inactive.
`O=C(Nc1c2c(nc3ccccc13)CCCC2)c1ccccc1F` gave TDP1 cell noCPT inconclusive, KB-3-1 cytotox inactive, HT1080 IDH1KD tx -2%, HT1080NT lethal -1%, TDP1 cell CPT -24% and KB-V1 cytotox inactive.
COc1cc(CN2CCN(c3cccc(C)c3C)CC2)cc(OC)c1O was read as TDP1 cell noCPT inconclusive, KB-3-1 cytotox inactive, HT1080 IDH1KD tx 0%, HT1080NT lethal -12%, TDP1 cell CPT inconclusive and KB-V1 cytotox 18µM*.
Screening CCN(CC(=O)Nc1ccccc1C(F)(F)F)C(=O)c1ccc(N2CCCC2=O)cc1 returned TDP1 cell noCPT inconclusive, KB-3-1 cytotox inactive, HT1080 IDH1KD tx 0%, HT1080NT lethal -2%, TDP1 cell CPT -4% and KB-V1 cytotox inactive.
Screening COCCCn1c(SCCc2ccccc2)nc2cc(OC)c(OC)cc2c1=N returned TDP1 cell noCPT 13µM*, KB-3-1 cytotox inactive, HT1080 IDH1KD tx -23%, HT1080NT lethal inconclusive, TDP1 cell CPT 16µM* and KB-V1 cytotox inactive.
Screening COc1ccc(Cn2c(=O)[nH]c3cc(C(=O)N4CCN(Cc5ccccc5)CC4)ccc3c2=O)cc1 returned TDP1 cell noCPT 18µM*, KB-3-1 cytotox inconclusive, HT1080 IDH1KD tx inconclusive, HT1080NT lethal -29%, TDP1 cell CPT 16µM* and KB-V1 cytotox 21µM*.
COc1ccc(CNC(=O)CN2C(=O)CSc3ccc(S(=O)(=O)N(C)C)cc32)cc1 was read as TDP1 cell noCPT -29%, KB-3-1 cytotox inactive, TDP1 cell CPT -24% and KB-V1 cytotox inactive.
`Cc1cccc(-c2nc(CN3CCCC(C(=O)NC4CCCCC4)C3)c(C)o2)c1` (centres undefined) gave TDP1 cell noCPT 21µM*, KB-3-1 cytotox inconclusive, HT1080 IDH1KD tx inconclusive, HT1080NT lethal inconclusive, TDP1 cell CPT 21µM* and KB-V1 cytotox 21µM*.
Cc1ccccc1S(=O)(=O)N1C[C@@H]2C(C(=O)C[C@@H]3C(=O)N(C)C(=O)[C@@H]32)[C@@H]1c1ccc(Cl)cc1 (some centres undefined) was read as TDP1 cell noCPT -23%, KB-3-1 cytotox inactive, HT1080 IDH1KD tx 0%, HT1080NT lethal 0%, TDP1 cell CPT -13% and KB-V1 cytotox inactive.
